# In PubChem BioAssay:
# Activity calls are given as the source filed them. Unless noted, the rule behind the calls is not given here.
# Experiments:
# [1] = HepG2 liver cancer cell viability effects, profiling panel, resazurin fluorescence, 24 h, PK04 Diversity Set (AID 1172); details: higher = more signal
# [2] = basal S. cerevisiae growth modulation, no modifier, primary screen, OD600, strain BY4716, 24 h, basal condition (AID 1173); details: OD600, 24 h, higher = more signal, called active from +8 up or from −8 down
# [3] = MM1S myeloma cell viability, profiling panel, resazurin fluorescence, basal, 24 h, PK04 Diversity Set (AID 1174); details: higher = more signal, called active from +8 up or from −8 down;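 note: MM1S multiple myeloma cell line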
# [4] = target: Dihydroorotate dehydrogenase (quinone), mitochondrial (Plasmodium falciparum (isolate 3D7)) (UniProt Q08210); assay: PfDHODH enzyme inhibitors, primary screen, biochemical, C-terminal His tag, absorbance 600 nm (AID 1175); details: DCIP absorbance 600 nm, higher = more signal, called active from +8 up or from −8 down;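 note: recombinant parasite enzyme with a five histidine tag at its C terminus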
# Dihydroorotate dehydrogenase (quinone), mitochondrial (Plasmodium falciparum (isolate 3D7)), sequence (Q08210 whole entry, looked up): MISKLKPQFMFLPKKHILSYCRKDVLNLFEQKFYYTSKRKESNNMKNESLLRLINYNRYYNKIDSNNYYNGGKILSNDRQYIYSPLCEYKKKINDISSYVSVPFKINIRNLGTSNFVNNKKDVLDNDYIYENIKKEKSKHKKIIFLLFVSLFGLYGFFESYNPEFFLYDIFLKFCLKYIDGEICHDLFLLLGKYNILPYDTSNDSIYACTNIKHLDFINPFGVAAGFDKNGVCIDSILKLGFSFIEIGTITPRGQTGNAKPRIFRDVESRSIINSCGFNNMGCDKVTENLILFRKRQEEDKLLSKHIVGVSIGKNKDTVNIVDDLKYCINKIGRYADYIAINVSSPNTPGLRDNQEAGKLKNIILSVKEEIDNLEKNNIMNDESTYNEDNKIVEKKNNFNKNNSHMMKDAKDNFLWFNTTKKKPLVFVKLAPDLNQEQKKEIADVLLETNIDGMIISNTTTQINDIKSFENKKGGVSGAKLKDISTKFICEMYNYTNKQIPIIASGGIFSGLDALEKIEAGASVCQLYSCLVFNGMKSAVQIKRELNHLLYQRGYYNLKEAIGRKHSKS
# [5] = P. aeruginosa biofilm formation inhibitors, primary screen, strain PAO1, LB-PBS medium, absorbance 600 nm (AID 1176); details: P. aeruginosa PAO1 growth/biofilm, A600, 12 h; higher = more signal
# [6] = S. cerevisiae RM11-1a growth modifiers, primary screen, strain RM11-1a, OD600, basal, 24 h (AID 1177); details: OD600, 24 h, higher = more signal, called active from +8 up or from −8 down;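 note: cultures grown under basal conditions with no added stressor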
# [7] = E. coli acrAB mutant growth effects, primary screen, E. coli filamentation inducers, strain DRC39, OD650, 24 h (AID 1178); details: higher = more signal, called active from +8 up or from −8 down;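 note: growth measured as culture turbidity by optical density at 650 nm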
# [8] = E. coli acrAB mutant growth effects, primary screen, E. coli filamentation inducers, strain DRC39, OD650, 48 h (AID 1179);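 note: screen aims at cell division blockers that make cells filament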; details: E. coli DRC39 delta-acrAB growth, higher = more signal, called active from +8 up or from −8 down
# [9] = RPMI8226 myeloma cell viability, profiling panel, resazurin fluorescence, basal, 24 h, PK04 Diversity Set (AID 1180); details: higher = more signal;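 note: RPMI8826 multiple myeloma cell line at 5000 cells per well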
# [10] = target: E3 ubiquitin-protein ligase XIAP (Homo sapiens) (UniProt P98170); assay: XIAP binders, primary screen, biophysical, small-molecule microarray, fluorescence 635 nm (AID 1181); details: small-molecule microarray binding, higher = more signal;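 note: score merges 667 nm emission and signal to noise over triplicate slides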
# E3 ubiquitin-protein ligase XIAP (Homo sapiens), sequence (P98170 whole entry, looked up): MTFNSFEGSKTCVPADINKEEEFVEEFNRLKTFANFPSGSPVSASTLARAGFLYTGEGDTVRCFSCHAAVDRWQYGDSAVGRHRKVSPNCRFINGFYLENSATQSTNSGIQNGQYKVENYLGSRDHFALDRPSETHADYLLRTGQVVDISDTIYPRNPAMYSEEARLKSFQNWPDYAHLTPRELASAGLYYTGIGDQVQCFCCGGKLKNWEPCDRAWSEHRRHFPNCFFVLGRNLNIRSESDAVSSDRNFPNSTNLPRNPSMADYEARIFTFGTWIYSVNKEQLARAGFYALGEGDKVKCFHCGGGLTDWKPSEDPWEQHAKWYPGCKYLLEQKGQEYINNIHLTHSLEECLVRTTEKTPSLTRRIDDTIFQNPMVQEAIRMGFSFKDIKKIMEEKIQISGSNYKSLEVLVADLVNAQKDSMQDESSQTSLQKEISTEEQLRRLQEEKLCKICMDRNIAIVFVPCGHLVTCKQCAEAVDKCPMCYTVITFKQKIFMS
# [11] = test system: XIP peptide (Xip251-270) binding; assay: small-molecule binders of XIP peptide, primary screen, biochemical, small-molecule microarray, fluorescence 635/667 nm, 0.1 µg/mL protein (AID 1182); details: fluorescent protein binding, 635 nm, higher = more signal, called active from +8 up or from −8 down
# XIP peptide (Xip251-270) = assay: small-molecule binders of XIP peptide, primary screen, biochemical, small-molecule microarray, fluorescence 635/667 nm, 0.5 µg/mL protein (AID 1183); details: small-molecule microarray binding, fluorescence 635 nm; higher = more signal
# [12] = Plasmodium falciparum growth inhibition, primary screen, strain 3D7, DAPI fluorescence, 100 nL (AID 1184);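 note: parasites grown inside human red blood cells in medium with human serum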; details: P. falciparum 3D7 growth, 3 d, higher = more signal
# [13] = target: Homeobox protein Hox-A13 (Mus musculus) (UniProt Q62424); assay: inhibitors of HoxA13-DNA binding, primary screen, biochemical, fluorescence polarization, labeled oligonucleotide (AID 1185); details: 15 min, higher = more signal, called active from +8 up or from −8 down
# Homeobox protein Hox-A13 (Mus musculus), sequence (Q62424 whole entry, looked up): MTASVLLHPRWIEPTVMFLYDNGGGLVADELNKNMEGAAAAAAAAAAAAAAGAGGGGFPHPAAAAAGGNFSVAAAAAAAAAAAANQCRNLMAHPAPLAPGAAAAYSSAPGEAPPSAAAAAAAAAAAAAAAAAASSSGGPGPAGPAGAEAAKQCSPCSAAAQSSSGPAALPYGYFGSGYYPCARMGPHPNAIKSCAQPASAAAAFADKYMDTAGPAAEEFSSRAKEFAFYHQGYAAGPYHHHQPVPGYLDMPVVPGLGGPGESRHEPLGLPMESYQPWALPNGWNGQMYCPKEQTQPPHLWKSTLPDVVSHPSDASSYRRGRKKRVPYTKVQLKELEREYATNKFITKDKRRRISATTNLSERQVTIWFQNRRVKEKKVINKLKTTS
# [14] = inhibitors of hydroxyurea-induced Chk1 phosphorylation, primary screen, imaging, HeLa, phospho-Chk1 antibody, percent positive cells (AID 1186); details: hydroxyurea-induced phospho-Chk1 immunofluorescence imaging, higher = more signal
# [15] = inhibitors of hydroxyurea-induced Chk1 phosphorylation, primary screen, imaging, HeLa, phospho-Chk1 nuclear intensity (AID 1187); details: hydroxyurea-induced phospho-Chk1 immunofluorescence imaging, higher = more signal
SMILES,z-score [1],z-score [2],z-score [3],composite z-score [4],z-score [5],z-score [6],z-score [7],z-score [8],z-score [9],composite z-score [10],composite z-score [11],composite z-score (XIP peptide (Xip251-270)),z-score [12],z-score [13],z-score [14],z-score [15]
COCCCNC(=O)[C@@]1(Cc2ccccc2N=[N+]=[N-])COC(c2ccc(OCCCO)cc2)=N1,0.677,-1.68 (inactive),-0.583 (inactive),0.962 (inactive),-0.76 (inactive),0.483 (inactive),0.349 (inactive),0.746 (inactive),0.895,0.0049,1 (inactive),0.626,-2.06,-5.18 (inactive),-0.0232 (inactive),-0.101 (inactive)
CCCCCCCCCCC(O)C1C=CC2C(=O)N(C)C(=O)C2N1NC(=O)OC(C)(C)C (centres undefined),-5.01,-5.22 (inactive),-4.74 (inactive),1.1 (inactive),0.0337 (inactive),1.05 (inactive),-0.235 (inactive),-1.45 (inactive),-5.64,0.109,0.0658 (inactive),0.502,-0.451,-2.93 (inactive),1.91 (inactive),1.4 (inactive)
COCCCNC(=O)[C@]1(CCS(=O)(=O)c2ccccc2)N=C(c2ccc(OCCCO)cc2)O[C@@H]1c1ccccc1N=[N+]=[N-],0.129,0.0817 (inactive),-0.458 (inactive),0.887 (inactive),0.413 (inactive),0.771 (inactive),0.357 (inactive),0.0059 (inactive),-0.998,-0.199,1.26 (inactive),0.731,-2.4,-3.71 (inactive),-0.198 (inactive),-0.266 (inactive)
Cc1cc(C)c(C(O)C2C=CC3C(=O)NC(=O)C3N2Nc2ccc(Cl)cc2Cl)c(C)c1 (centres undefined),-2.05,-3.83 (inactive),-1.94 (inactive),-0.0825 (inactive),1.62 (inactive),0.737 (inactive),-0.731 (inactive),-1.17 (inactive),-1.81,0.0251,0.696 (inactive),0.179,0.17,-3.47 (inactive),0.73 (inactive),0.314 (inactive)
C=CCN1Cc2ccccc2[C@H]2OC(c3ccc(OCCCO)cc3)=N[C@@]2(CC=C)C1=O,-0.594,-0.926 (inactive),-1.72 (inactive),-0.116 (inactive),0.507 (inactive),1.18 (inactive),0.36 (inactive),1.09 (inactive),-1.8,0.069,0.808 (inactive),0.746,-2.15,-3.06 (inactive),-0.39 (inactive),-0.0236 (inactive)
COCCOC(=O)N1C(=O)[C@@]2(c3cc(C#CCNC(N)=O)ccc31)[C@H](C(=O)N1CCc3cc(OC)c(OC)cc3C1)[C@H]1C(=O)O[C@H](c3ccccc3)[C@H](c3ccccc3)N1[C@@H]2c1ccccc1OCCO,0.0874,1.11 (inactive),0.256 (inactive),-1.68 (inactive),1.54 (inactive),0.816 (inactive),1.27 (inactive),1.29 (inactive),0.274,0.0578,1.53 (inactive),0.498,-2.2,0.577 (inactive),0.0782 (inactive),0.147 (inactive)
C=C(COC)/C(=C/C[C@H](OC(=O)c1ccncc1)c1ccccc1OCCO)c1cnc2ccccc2c1,2.02,-0.865 (inactive),0.247 (inactive),-3.12 (inactive),-0.104 (inactive),-0.0351 (inactive),0.213 (inactive),-0.121 (inactive),0.377,-0.0102,0.683 (inactive),0.612,-2.99,-5.29 (inactive),-0.446 (inactive),-0.166 (inactive)
C=CCNC(=O)[C@H]1[C@@H]2C(=O)O[C@@H](c3ccccc3)[C@@H](c3ccccc3)N2[C@@H](c2ccc(O)cc2)[C@]12C(=O)N(C(=O)OCCOC)c1ccccc12,-0.757,0.628 (inactive),-0.331 (inactive),0.747 (inactive),0.229 (inactive),0.931 (inactive),-0.919 (inactive),-1.08 (inactive),0.164,-0.02,0.995 (inactive),0.742,-1.38,-3.73 (inactive),0.175 (inactive),-0.0776 (inactive)
CO[C@]12C=C(Br)[C@@H](C[C@@H]1c1cccc(C)c1)[C@@]1(CO1)C2=O,1.17,-5.41 (inactive),-0.674 (inactive),0.227 (inactive),-0.447 (inactive),-0.338 (inactive),0.632 (inactive),0.378 (inactive),0.478,-0.148,0.177 (inactive),0.179,0.267,-1.7 (inactive),-0.545 (inactive),-0.28 (inactive)
O=C1O[C@H](c2ccccc2)[C@H](c2ccccc2)N2[C@H]1[C@@H](C(=O)Nc1nc3ccccc3s1)[C@]1(C(=O)Nc3ccc(C#CCCO)cc31)[C@H]2c1ccc(O)cc1,0.506,0.14 (inactive),0.157 (inactive),-0.253 (inactive),1.04 (inactive),0.604 (inactive),0.266 (inactive),0.145 (inactive),-2.4,1.01,0.25 (inactive),0.625,0.902,-1.02 (inactive),-0.334 (inactive),-0.376 (inactive)
Cn1cccc1C(O)C1C=CC2C(=O)NC(=O)C2N1Nc1ccc(Cl)cc1Cl (centres undefined),-1.75,-3.53 (inactive),-1.86 (inactive),0.121 (inactive),1.69 (inactive),0.441 (inactive),-1.09 (inactive),-1.28 (inactive),-1.98,0.315,0.789 (inactive),0.768,-0.152,-3.92 (inactive),0.702 (inactive),0.532 (inactive)
O=C1O[C@H](c2ccccc2)[C@H](c2ccccc2)N2[C@H]1[C@@H](C(=O)O)[C@]1(C(=O)Nc3ccc(C#CC4=CCCCC4)cc31)[C@H]2c1ccc(O)cc1,-0.176,-1.73 (inactive),0.248 (inactive),-4.56 (inactive),1.42 (inactive),0.168 (inactive),-0.448 (inactive),-0.174 (inactive),-0.0705,0.0938,0.406 (inactive),0.617,-0.628,-5.74 (inactive),-0.0146 (inactive),-0.19 (inactive)
C=CCN1C(=O)[C@@]2(O[C@@H](CCn3cc([C@H](O)c4ccccc4)nn3)[C@H]([Si](C)(C)c3ccc(OC)cc3)[C@H]2C)c2cc(N3CCC3=O)ccc21,-0.721,0.869 (inactive),-1.14 (inactive),0.936 (inactive),1.25 (inactive),2.39 (inactive),0.397 (inactive),0.477 (inactive),-1.09,-0.153,-0.0195 (inactive),-0.114,-2.1,-5.38 (inactive),-0.108 (inactive),0.582 (inactive)
COC(=O)C1=CC(CCCO)=CC(C2CC2)N(C)C=C1C(=O)OC (centres undefined),0.421,-0.589 (inactive),-0.463 (inactive),-1.43 (inactive),0.82 (inactive),-1.09 (inactive),1.04 (inactive),1.58 (inactive),-0.0242,0.0054,0.473 (inactive),0.16,0.493,-6.16 (inactive),-0.68 (inactive),-1.04 (inactive)
C=CCOC(=O)[C@H]1[C@@H]2C(=O)O[C@@H](c3ccccc3)[C@@H](c3ccccc3)N2[C@@H](c2ccc(OCCOC(=O)[C@H]3C[C@H]4C(=O)N[C@@H](CC(C)C)C(=O)N4[C@H]3c3cccc(OCCO)c3)cc2)[C@]12C(=O)Nc1ccc(I)cc12,-0.054,1.9 (inactive),-0.414 (inactive),0.124 (inactive),2.9 (inactive),0.447 (inactive),-0.0744 (inactive),-0.62 (inactive),-0.385,-0.0174,0.124 (inactive),0.694,-1.79,0.344 (inactive),-0.592 (inactive),-1.19 (inactive)
C=CC[C@]1(C(=O)O)COC(c2ccc(OCCCO)cc2)=N1,0.264,0.32 (inactive),0.546 (inactive),0.146 (inactive),0.37 (inactive),-0.643 (inactive),-0.353 (inactive),-0.201 (inactive),-0.1,0.1,0.324 (inactive),0.614,-0.12,-0.685 (inactive),-0.173 (inactive),-0.315 (inactive)
O=C1C2C=CC(C(O)c3ccc(F)cc3)N(n3cnnc3)C2C(=O)N1Cc1ccccc1 (centres undefined),-1.05,0.885 (inactive),-0.794 (inactive),-0.188 (inactive),-0.128 (inactive),-0.592 (inactive),-0.352 (inactive),-0.434 (inactive),-1.47,-0.145,0.34 (inactive),0.854,-1.09,-0.994 (inactive),0.0044 (inactive),-1.28 (inactive)
CC(C)C(CO)N1C(=O)[C@@H]2C3C(=O)OCCC/C=C\[C@H]3OC23C=CCN(C(C)(C)C)C(=O)[C@@H]13 (some centres undefined),-0.263,0.463 (inactive),-0.428 (inactive),-1.85 (inactive),-0.0711 (inactive),-0.348 (inactive),0.235 (inactive),0.129 (inactive),-0.489,-0.204,-0.68 (inactive),-0.201,1.16,-5.07 (inactive),0.0464 (inactive),-0.0642 (inactive)
CCOc1cc(C(O)C2C=CC3C(=O)N(c4ccccc4)C(=O)C3N2Nc2ccc(C#N)cc2)ccc1O (centres undefined),-1.79,-0.0687 (inactive),-1.71 (inactive),0.45 (inactive),0.888 (inactive),0.093 (inactive),-0.523 (inactive),-0.245 (inactive),-1.4,-0.0438,0.186 (inactive),0.535,-0.435,-4.2 (inactive),-0.22 (inactive),-0.0602 (inactive)
